# Results as given in ChEMBL document CHEMBL4808148, “HDAC6 screening dataset using tau-based substrate in an enzymatic assay yields selective inhibitors and activators” (2021).
# Among all 5,600 compounds or so, about 390 (7%) showed an effect of 50% or more. Many of the other results were omitted from the sample, so strong results are more common in it than they were.
# Biological target: T1, Protein deacetylase HDAC6 (Homo sapiens) (UniProt Q9UBN7)
# T1 sequence (whole entry): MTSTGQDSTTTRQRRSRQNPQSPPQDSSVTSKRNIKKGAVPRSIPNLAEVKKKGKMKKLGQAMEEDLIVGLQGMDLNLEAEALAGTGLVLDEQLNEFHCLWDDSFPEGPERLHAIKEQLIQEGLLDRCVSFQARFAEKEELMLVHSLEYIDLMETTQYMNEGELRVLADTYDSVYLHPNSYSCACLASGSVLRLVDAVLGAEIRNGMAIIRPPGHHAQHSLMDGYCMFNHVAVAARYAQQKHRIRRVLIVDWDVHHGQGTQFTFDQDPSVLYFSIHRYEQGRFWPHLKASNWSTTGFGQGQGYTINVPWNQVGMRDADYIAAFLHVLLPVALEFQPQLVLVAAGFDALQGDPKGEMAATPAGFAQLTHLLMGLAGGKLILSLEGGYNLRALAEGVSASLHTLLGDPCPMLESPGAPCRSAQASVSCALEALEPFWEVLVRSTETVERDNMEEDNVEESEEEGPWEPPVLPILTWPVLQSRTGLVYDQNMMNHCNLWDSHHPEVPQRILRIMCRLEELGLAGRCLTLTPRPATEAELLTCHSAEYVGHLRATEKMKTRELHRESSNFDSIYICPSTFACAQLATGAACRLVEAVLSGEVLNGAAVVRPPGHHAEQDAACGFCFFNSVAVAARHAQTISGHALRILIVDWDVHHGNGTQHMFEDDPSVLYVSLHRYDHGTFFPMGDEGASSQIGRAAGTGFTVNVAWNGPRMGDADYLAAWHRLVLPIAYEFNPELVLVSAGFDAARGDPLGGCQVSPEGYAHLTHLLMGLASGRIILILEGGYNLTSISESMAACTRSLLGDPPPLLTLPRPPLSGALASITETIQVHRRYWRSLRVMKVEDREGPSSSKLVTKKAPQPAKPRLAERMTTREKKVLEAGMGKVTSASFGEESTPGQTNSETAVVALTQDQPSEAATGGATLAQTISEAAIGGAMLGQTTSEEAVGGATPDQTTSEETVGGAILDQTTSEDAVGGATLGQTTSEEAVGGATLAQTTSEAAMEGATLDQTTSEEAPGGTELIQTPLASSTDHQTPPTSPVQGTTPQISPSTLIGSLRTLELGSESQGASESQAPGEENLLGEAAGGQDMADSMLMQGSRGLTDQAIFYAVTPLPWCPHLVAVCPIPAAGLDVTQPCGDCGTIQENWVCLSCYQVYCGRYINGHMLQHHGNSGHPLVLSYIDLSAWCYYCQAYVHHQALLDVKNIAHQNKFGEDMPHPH
# Conditions: at 10 µM
row,Structure (SMILES),inhibition [%]
1,O=C(COc1ccc(Cl)cc1)N1CCN(Cc2ccc3c(c2)OCO3)CC1,6.09
2,CC(=O)OCC(=O)[C@@]1(O)[C@@H](C)C[C@H]2[C@@H]3CCC4=CC(=O)C=C[C@]4(C)[C@@]3(F)[C@@H](O)C[C@@]21C,8.96
3,CN1CCCC(CC2c3ccccc3Sc3ccccc32)C1 (centres undefined),34.4
4,CN1CCN(CCCN2c3ccccc3Sc3ccc(C(F)(F)F)cc32)CC1,59.5
5,c1ccc(COCCCc2c[nH]cn2)cc1,20.5
6,N#C[C@@H]1CCCN1C(=O)CNC12CC3CC(CC(O)(C3)C1)C2,-7.44
7,Cc1cc(-c2ccc3c(c2)CC[C@H]3N2CC3(CCN(C(=O)Cc4cn5cc(C)sc5n4)CC3)C2)ncn1,0.83
8,CC(C)c1ccc(-c2cc(=O)c3ccccc3o2)cc1,101
9,O=C(NC1Cc2ccccc2N(C[C@@H](O)CO)C1=O)c1cc2cc(Cl)sc2[nH]1 (some centres undefined),-2.31
10,CCCc1ncc(C[n+]2ccccc2C)c(N)n1,-5.17
11,CC(=O)[C@H]1CC[C@H]2[C@@H]3C[C@H](C)C4=CC(=O)CC[C@]4(C)[C@H]3[C@@H](O)C[C@]12C,19.3
12,O=C(COc1ccc(C(=O)c2ccccc2)cc1)NC1CCN(Cc2ccccc2)CC1,-4.58
13,Nc1nc2c(cnn2CCc2ccccc2)c2nc(-c3ccco3)nn12,61.6
14,COc1ccc(CNC(=O)c2cc(-c3cncc(C)c3)ncc2-c2nccs2)nc1OC,8.47
15,O=c1c2ccccc2nc2n1CCc1c-2[nH]c2ccccc12,84.3
16,CCN1C(=O)NC(c2ccccc2)C1=O (centres undefined),22.6
17,Cn1c(=O)c2c(ncn2CC(=O)Nc2ccc(-c3ccccc3)nn2)n(C)c1=O,41.8
18,Oc1cccc(Nc2ncc(F)c(Nc3cccc(O)c3)n2)c1,-0.51
19,O=C1/C(=C/c2ccccc2)C(NC2CCCCC2)c2ccccc21 (centres undefined),8.83
20,O=C(Nc1cccc2cccnc12)c1ccc(N2C(=O)[C@@H]3[C@H](C2=O)[C@H]2C=C[C@@H]3C2)cc1,-1.4
21,CCC(=O)NC1Cc2ccccc2C(c2ccccc2)C1 (centres undefined),0.79
22,CCCn1c(=O)c2nc(C34CC5CC(CC3C5)C4)[nH]c2n(CCC)c1=O,2.81
23,C#Cc1cccc(Nc2ncnc3cc(OCCOC)c(OCCOC)cc23)c1,32.3
24,C=CC(=O)Nc1cc2c(Nc3ccc(F)c(Cl)c3)ncnc2cc1OCCCN1CCOCC1,9.13

row,Structure (SMILES),inhibition [%]
1,O=C(CCNNC(=O)c1ccncc1)NCc1ccccc1,-0.28
2,CCCCC/C=C\C/C=C\C/C=C\CCCCC(=O)O,20.4
3,Cc1cccc(Nc2ccncc2S(=O)(=O)NC(=O)NC(C)C)c1,-9.9
4,COc1cc(C(=O)NCC2(N(C)C)CCCC2)cc(OC)c1OCc1ccccc1,0.96
5,C[N+]1(CCCCC[N+]2(C)CCCC2)CCCC1,1.14
6,O=c1cc(N2CCOCC2)oc2c(-c3cccc4c3sc3ccccc34)cccc12,-7.08
7,CN(C)c1ccc(C(=C2C=CC(=[N+](C)C)C=C2)c2ccc(N(C)C)cc2)cc1,79.1
8,CCCCc1nc2cc(/C=C/C(=O)NO)ccc2n1CCN(CC)CC,102
9,N=C(N)NCCC(=O)O,1.27
10,C=CCNc1nc(NCC=C)nc(N2CCN(C(c3ccc(F)cc3)c3ccc(F)cc3)CC2)n1,-4.35
11,CCOc1ccccc1C(N)=O,18.7
12,CCCCCCCCCCCCCCC[C@@H](O)[C@@H](N)CO,26
13,COc1ccc2[nH]c(C(=O)c3ccccc3)cc2c1,109
14,N=C(N)NC(=N)N1CCOCC1,-0.5
15,Nc1ccc2ncnc(NCCc3ccc(Oc4ccccc4)cc3)c2c1,58
16,CCS(=O)(=O)CCn1c([N+](=O)[O-])cnc1C,-4.7
17,O=C(c1ccc(F)cc1)C1CCN(CCn2c(=S)[nH]c3ccccc3c2=O)CC1,13.2
18,CONC(=N)c1ccc(-c2ccc(-c3ccc(C(=N)NOC)cc3)o2)cc1,28.6
19,O=C1c2ccccc2C(=O)C1c1ccccc1,7.2
20,O=c1c(-c2ccc(O)cc2)coc2cc(O)ccc12,101
21,CCc1c(-c2ccccc2)c(-c2ccccc2)nn1-c1ccccc1-c1cccc(OCC(=O)O)c1,10.2
22,CC(=O)NC[C@H]1CN(c2ccc(-c3ccc(CNCc4cnn[nH]4)cc3)c(F)c2)C(=O)O1,35.9
23,COc1cc([C@H]2Oc3cc([C@H]4Oc5cc(O)cc(O)c5C(=O)[C@@H]4O)ccc3O[C@@H]2CO)ccc1O,15.7
24,CN1CCC(COc2cnc(-c3cccc(Cn4nc(-c5cccc(C#N)c5)ccc4=O)c3)nc2)CC1,17.5

row,Structure (SMILES),inhibition [%]
1,CN1c2cc3c(cc2N=C(c2ccc(C(=O)O)cc2)c2ccccc21)C(C)(C)CCC3(C)C,27.7
2,COc1ccc(C(=O)c2ccccc2O)c(O)c1,8.93
3,COc1cccc(OC)c1OCCNCC1COc2ccccc2O1 (centres undefined),-6.9
4,COc1ccccc1N1CCN(CCn2c(=O)[nH]c3c([nH]c4ccccc43)c2=O)CC1,3.49
5,CC(C)C[C@H](NC(=O)[C@@H](COC(C)(C)C)NC(=O)[C@H](Cc1ccc(O)cc1)NC(=O)[C@H](CO)NC(=O)[C@H](Cc1c[nH]c2ccccc12)NC(=O)[C@H](Cc1cnc[nH]1)NC(=O)[C@@H]1CCC(=O)N1)C(=O)N[C@@H](CCCNC(=N)N)C(=O)N1CCC[C@H]1C(=O)NNC(N)=O,7.12
6,C[C@H](Nc1cc(-c2cnn(C)c2)cc(Nc2cnccn2)n1)c1ccc(F)cc1,3.96
7,N[C@H](C(=O)O)c1ccc(O)c(C(=O)O)c1,-8.79
8,CCC(C)C(CC)C(N)=O (centres undefined),2.6
9,CCCCCNCC(N)=O,19.9
10,C[C@@H]1CCCN1CCc1cc2cc(-c3ccc(C#N)cc3)ccc2o1,25.1
11,C[C@@H]1CC(=O)c2c(ccc3c2C(=O)c2cccc(O)c2C3=O)C1,113
12,Cc1cc([C@@H](C)Nc2ccccc2C(=O)O)c2nc(N3CCOCC3)cc(=O)n2c1,92.5
13,COc1ccc(CC(=O)NC(N/C(=N/C#N)Nc2cccc3ncccc23)C(C)(C)C)cc1OC (centres undefined),17.5
14,NC(=O)Nc1cc(-c2cccc(F)c2)sc1C(=O)N[C@H]1CCCNC1,8.78
15,O=c1c(O)c(-c2ccc(O)c(O)c2)oc2cc(O)ccc12,97.4
16,O=C(Nc1ccc(N2CCC(C(=O)N3CCOCC3)CC2)cc1)c1cnc(Oc2ccccc2)nc1,3.27
17,CNc1ncc2cc(-c3cc(NC(=O)NCCC(C)(C)C)c(F)cc3C)c(C)nc2n1,12.4
18,Nc1ncnc2c1nc(Br)n2[C@@H]1O[C@@H]2COP(=O)(O)O[C@H]2[C@H]1O,4.67
19,C[C@@H](CN1CCC(n2c(=O)[nH]c3cc(Cl)ccc32)CC1)NC(=O)c1ccc2ccccc2c1,8.37
20,O=C(O)c1cc(O)c2c(c1)[C@@H]([C@H]1c3cc(C(=O)O)cc(O)c3C(=O)c3c(O[C@H]4O[C@H](CO)[C@@H](O)[C@H](O)[C@H]4O)cccc31)c1cccc(O[C@H]3O[C@H](CO)[C@@H](O)[C@H](O)[C@H]3O)c1C2=O,17.7
21,Cc1cc(C)c(/C=C2\C(=O)Nc3ccccc32)[nH]1,88.8
22,CN1CCN(C2=Nc3ccccc3Sc3ccc(Cl)cc32)CC1,29.6
23,Cc1nc2ccc(NC(=O)Nc3ccnc4cccnc34)cc2o1,76
24,CC1=NN(c2ccc(C(=O)O)cc2)C(=O)/C1=C\c1ccc(-c2cc(C)c(C)cc2[N+](=O)[O-])o1,-7.66

row,Structure (SMILES),inhibition [%]
1,CC(C)(C)c1cc(NC(=O)Nc2ccc(-c3cn4c(n3)sc3cc(OCCN5CCOCC5)ccc34)cc2)no1,1.57
2,O=C(Nc1cc(-c2ccccc2)nn1-c1ccccc1F)c1ccc([N+](=O)[O-])cc1,73.6
3,COc1ccc(-c2csc(NC(=O)[C@H]3CCCCN3S(=O)(=O)c3ccc(C)cc3)n2)cc1,0.15
4,COc1cc2c(cc1-c1c(C)noc1C)ncc1[nH]c(=O)n([C@H](C)c3ccccn3)c12,12.8
5,O=C1OC(OC(=O)c2cccnc2Nc2cccc(C(F)(F)F)c2)c2ccccc21 (centres undefined),4.26
6,C=C[C@]1(C)CC[C@@H](C(=C)C)C[C@H]1C(=C)C,7.53
7,COc1ccc(-c2nc3cc(C4=NNC(=O)CC4C)ccc3[nH]2)cc1 (centres undefined),87.1
8,Cc1cc(Cl)ccc1OCCCC(=O)NO,98.5
9,Cc1ccc(F)c(NC(=O)Nc2ccc(-c3cccc4[nH]nc(N)c34)cc2)c1,94.5
10,CCCCc1nc(Cl)c(C(=O)O)n1Cc1ccc(-c2ccccc2-c2nn[nH]n2)cc1,6.5
11,O=C(CCCCCCC(=O)Nc1cccnc1)NO,100
12,COC(=O)Nc1ccc(-c2nc(N3CCOCC3)c3cnn(C4CCN(Cc5cccnc5)CC4)c3n2)cc1,-1.91
13,c1ccc(Oc2cccnc2)cc1,10.2
14,NC(=O)N/N=C/c1ccc([N+](=O)[O-])o1,-5.79
15,CO/N=C(/C(=O)N[C@@H]1C(=O)N2C(C(=O)O)=C(CSc3nc(=O)c(O)nn3C)CS[C@H]12)c1csc(N)n1,-3.44
16,Nc1ccn([C@@H]2C(F)=C(CO)[C@@H](O)[C@H]2O)c(=O)n1,8.8
17,Nc1nc(Nc2ccccc2)nc2c1ncn2[C@@H]1O[C@H](CO)[C@@H](O)[C@H]1O,-2.75
18,O=[N+]([O-])c1ccc2c(c1)S(=O)(=O)C=C2,20.7
19,Cc1nc(-c2ccc(OCC(C)C)c(C#N)c2)sc1C(=O)O,94.2
20,CCC(C)(C)C(=O)C(=O)N1CCC[C@H]1C(=O)OCCCc1cccnc1,-5.62
21,CC(C)(C)c1ccc(/C=C/C(=O)Nc2ccc3c(c2)OCCO3)cc1,-7.4
22,Cc1cc(-c2ccc(/N=N/c3ccc4c(S(=O)(=O)O)cc(S(=O)(=O)O)c(N)c4c3O)c(C)c2)ccc1/N=N/c1ccc2c(S(=O)(=O)O)cc(S(=O)(=O)O)c(N)c2c1O,80.8
